Test results reported in PubChem BioAssay (NCATS).
Several values for one entry are separate records, joined by “and”; a condition that tells them apart may be missing. Identical values can stand only once. Inconclusive results are not listed. Activity calls are given as the source filed them. Unless noted, calls come from the whole dose curve; as a rule, active = well fitted curve in the direction sought with a large enough effect; inconclusive = small, poorly fitted or top-dose-only effect, or another doubt; inactive = no such curve, though single readings can be large; an effect the other way counts as inactive or inconclusive.

Key:
[1] = Cell Viability - MRC5 (AID 434; calls by dose curve;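 note: potency is the fitted concentration of half-maximal effect; cells exposed to compound for 40 hours at 37 °C; potency reflects cytotoxicity seen as loss of intracellular ATP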); conditions: MRC5 lung fibroblast viability, qHTS
Outline: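 AC50 values come from Hill-equation fits of intracellular ATP loss, measured by CellTiter-Glo luminescence. Normal lung fibroblasts (MRC5) had 40 hr compound treatment at 37 C, normalized between DMSO and 100 uM tamoxifen.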

[2] = Cell Viability - HUV-EC-C (AID 542); conditions: HUV-EC-C endothelial cell viability, qHTS; series mostly up to 92.2 µM;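 note: cells exposed to compound for 40 hours; nearly all actives have a fitted effect of over 35% in size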; note: potency is the fitted concentration of half-maximal effect
Outline: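 CellTiter-Glo luminescence measured ATP loss in HUV-EC-C cells (1000/well) after 40 hr compound exposure at 37 °C, in complete culture medium. Concentration-response data were Hill-fitted to give AC50.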

[3] = Cellular Toxicity (caspase-3) HepG2 (AID 654); conditions: HepG2 caspase-3 activation, luminescence; series mostly up to 92.2 µM;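 note: cells exposed to compound for 16 hours before reading; 0% = DMSO alone and 100% = caspase signal from 100 µM tamoxifen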
Outline: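 Caspase 3/7 activation is measured as a luminescence increase (aminoluciferin substrate) after 16 h compound exposure of human hepatocarcinoma HepG2 cells. AC50 values are Hill fits, scaled between DMSO baseline and 100 uM tamoxifen stimulation.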

[4] = Cellular Toxicity (caspase-3) HUV-EC-C (AID 656); conditions: HUV-EC-C cells, caspase-3 activation (apoptosis); series mostly up to 92.2 µM
Outline: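 HUV-EC-C cells (1000/well) in complete medium, compound-treated 16 h at 37 °C; caspase-3/7 activity read by Caspase-Glo 3/7 luminescence. Normalized to DMSO (basal) and 100 uM tamoxifen (100%); AC50 from Hill-equation concentration-response fits.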

[5] = Cellular Toxicity (caspase-3) SHSY5Y (AID 657); conditions: SH-SY5Y caspase-3 activation; series mostly up to 91.7 µM
Outline: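 SH-SY5Y human neuroblastoma cells, 1500/well, exposed to compound for 16 hours at 37 °C in complete medium. Caspase-3/7 activity read by Caspase-Glo luminescence after 1 hr at room temperature, normalized to DMSO and 10 uM staurosporine; AC50 from Hill fit.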

[6] = Cellular Toxicity (caspase-3) MRC-5 (AID 659); conditions: MRC-5 cells, luminescence, normalized: DMSO 0%, 10 µM staurosporine 100%; series mostly up to 91.7 µM
Outline: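 Luminescent Caspase-Glo 3/7 read-out (1 h, room temperature) after a 16 h, 37 °C compound exposure of MRC-5 lung fibroblasts at 1500 cells/well. Concentration-response AC50 from Hill equation; 0% DMSO, 100% 10 uM staurosporine.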

[7] = Cellular Toxicity (caspase-3) Mesangial (AID 660); conditions: mesangial cells, normalized: DMSO 0%, 100 µM tamoxifen 100%; series mostly up to 91.7 µM;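 note: cells exposed to compound for 16 h before the caspase read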
Outline: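 Caspase 3/7 activation measured by Caspase-Glo 3/7 luminescence (20 min, room temperature) following 16 h exposure of mesangial cells (1000/well); AC50 from Hill-equation fit, normalized to DMSO and 100 uM tamoxifen.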

[8] = Cellular Toxicity (caspase-3) SK-N-SH (AID 661); conditions: SK-N-SH caspase-3 activation, qHTS, DMSO as zero, staurosporine as full; series mostly up to 91.7 µM
Outline: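 Caspase 3/7 activation was read by luminogenic substrate cleavage after 16 hour treatment of SK-N-SH cells. Signal was scaled between DMSO and 10 uM staurosporine, and concentration-response data were fitted with the Hill equation for AC50.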

[9] = Cellular Toxicity (caspase-3) H-4-II-E (AID 663); conditions: H-4-II-E rat hepatoma; Potency: caspase-3 activation; series mostly up to 92.2 µM;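 note: cells exposed to compound for 16 hr before readout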
Outline: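 Caspase 3/7 activation measured by luminescent aminoluciferin substrate cleavage after 16 hr compound treatment of H-4-II-E cells in complete medium. Increase normalized between DMSO (basal) and 100 uM tamoxifen (100%); Hill-equation AC50 from concentration-response.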

[10] = Cellular Toxicity (caspase-3) N2a (AID 665); conditions: N2a cells, luminescence, normalized: DMSO 0%, 10 µM staurosporine 100%; series mostly up to 92.2 µM;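 note: compound exposure lasted 16 h at 37 °C before readout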
Outline: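 Caspase-3/7 activation measured as luminescence from Caspase-Glo reagent (1 h, room temperature) after 16 h compound exposure of mouse N2a cells. AC50 values from Hill-equation concentration-response, scaled between DMSO and 10 uM staurosporine.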

[11] = Cellular Toxicity (caspase-3) NIH 3T3 (AID 666); conditions: NIH 3T3 caspase-3 activation, apoptosis/toxicity, 0% DMSO, 100% is 100 µM tamoxifen; series mostly up to 92.2 µM;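 note: 0% = DMSO basal and 100% = 100 µM tamoxifen stimulation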
Outline: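 Caspase-Glo 3/7 luminescence reported caspase activation in 1000 NIH 3T3 cells/well after 16 h compound exposure at 37 C. DMSO set basal and 100 uM tamoxifen set 100% stimulation; concentration-response modeled with the Hill equation for AC50.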

[12] = Cellular Toxicity (caspase-3) Renal Proximal Tubule (AID 667); conditions: renal proximal tubule cells, primary cells freshly taken from rat; Potency: caspase-3 activation; series mostly up to 91.7 µM;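 note: cells exposed to compound for 16 hours at 37 °C before detection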
Outline: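 Freshly isolated primary rat kidney proximal tubule cells, 1000/well, treated 16 hr at 37 °C, then Caspase-Glo 3/7 luminescence after 1 hr. Normalized to DMSO and 10 uM staurosporine; AC50 from Hill fit.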

[13] = MultiTox-Fluor Cytotoxicity Assay - LYMP1-001 - Dead Cells (AID 946); conditions: LYMP1-001 lymphoblastoid cells, dead-cell protease fluorescence; series mostly up to 92.2 µM
Outline: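 Seed 2500 LYMP1-001 cells/well, incubate 5 hr at 37 C; add compound, 16 hr at 37 C; add MultiTox-Fluor reagent, 60 min RT; read dead-cell fluorescence Ex/Em=485/520. Normalize to DMSO and 15 uM tetraoctylammonium bromide.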

[14] = MultiTox-Fluor Cytotoxicity Assay - LYMP1-003 - Dead Cells (AID 961); conditions: LYMP1-003 lymphoblastoid cells, dead-cell protease fluorescence; series mostly up to 92.2 µM; note: nearly all actives have a fitted effect of over 70% in size
Outline: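 LYMP1-003 lymphoblastoid, 2500 cells/well, 5 hr settle then 16 hr cpd at 37 C; MultiTox-Fluor reagent 60 min RT; Ex/Em 485/520 dead-cell signal; norm. DMSO = 0%, 15 uM tetraoctylammonium bromide = 100%; Hill AC50.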

[15] = MultiTox-Fluor Cytotoxicity Assay - LYMP1-003 - Live Cells (AID 962); conditions: LYMP1-003 lymphoblastoid cells, MultiTox-Fluor live-cell protease fluorescence; series mostly up to 92.2 µM;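 note: 0% = DMSO only and full loss = 92 µM tetraoctylammonium bromide; cytotoxic hits lower the live-cell protease signal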
Outline: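 Live-cell protease activity (GF-AFC substrate, 405/510 nm, 60 min at room temperature) after 16 h, 37 C compound exposure of human lymphoblastoid LYMP1-003 cells; concentration-response fitted to the Hill equation for AC50.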

[16] = Cell Viability - LYMP1-003 - Assay at 24 hr (AID 963); conditions: LYMP1-003 lymphoblastoid cell viability; series mostly up to 92.2 µM;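 note: plate controls were DMSO only for no effect and tetraoctylammonium bromide positive control for full effect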
Outline: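 Concentration-response qHTS: ATP loss measured by CellTiter-Glo luminescence after 24 h compound exposure at 37 C. Cells were LYMP1-003 human lymphoblastoid, 2500 per well. AC50 derived via standard Hill equation modeling.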

[17] = qHTS Assay for Identification of Small Molecule Inducers of Hypoxia Response (AID 2120; active = well fitted curve in the direction sought with a large enough effect in the signal ratio, with a control signal flat, not every such curve was filed as active; the % refers to the signal ratio; note: 0% is about no effect); conditions: hypoxia response reporter cells, beta-lactamase ratio readout; series mostly up to 104 µM
Outline: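 Reporter induction read as the CCF4 blue/green (460nm/530nm) emission ratio after 2.5 h dye loading at room temperature. ME-180 HRE-beta-lactamase cells received titrated compounds for 17 h at 37 degrees Celsius; AC50 values derived.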

[18] = target: Peroxisome proliferator-activated receptor alpha (Homo sapiens) (UniProt Q07869); experiment: qHTS assay for small molecule agonists of the peroxisome proliferator-activated receptor alpha (PPARalpha) signaling pathway (AID 651778); conditions: PathHunter PPARalpha complementation, chemiluminescence, 6 h; max response: stronger effect = higher value; note: % of control where 0% means no effect
Outline: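 Chemiluminescence from complemented enzyme reported PPARalpha activation in cells after 6 hr of compound treatment at 37 C. The detection reagent was incubated for 60 min at room temperature, and compounds were scored as agonists.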

[19] = qHTS assay for small molecule agonists of the antioxidant response element (ARE) signaling pathway measured by Nrf2-dependant transcriptional activity - cell viability counter screen (AID 720653; active = well fitted curve in the direction sought with a large enough effect in the repeat runs; an effect the other way counts as inactive or inconclusive; note: % is set by controls: 0 for no effect and ±100 for the full control effect); conditions: ARE-bla HepG2 viability, CellTiter-Glo ATP luminescence, 16 h; max response: stronger effect = lower value
Outline: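 Cytotoxicity counter screen: intracellular ATP quantified by CellTiter-Glo luminescence in the same ARE-bla HepG2 plates, after 16 h compound exposure and a 2 h beta-lactamase substrate step.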

[20] = qHTS assay for cell viability of the p53RE-bla HCT-116 cell line (AID 743292); conditions: p53RE-bla HCT-116 viability, ATP luminescence, 16 h; series mostly up to 95 µM; note: % is set by controls: 0 for no effect and ±100 for the full control effect; nearly all actives have a fitted effect of over 55% in size
Outline: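 ATP-based luminescence, 16 h compound exposure at 37 C, p53RE-bla HCT-116 cells at 4,000/well.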

Sequence of Peroxisome proliferator-activated receptor alpha (Homo sapiens) (Q07869 whole entry, looked up): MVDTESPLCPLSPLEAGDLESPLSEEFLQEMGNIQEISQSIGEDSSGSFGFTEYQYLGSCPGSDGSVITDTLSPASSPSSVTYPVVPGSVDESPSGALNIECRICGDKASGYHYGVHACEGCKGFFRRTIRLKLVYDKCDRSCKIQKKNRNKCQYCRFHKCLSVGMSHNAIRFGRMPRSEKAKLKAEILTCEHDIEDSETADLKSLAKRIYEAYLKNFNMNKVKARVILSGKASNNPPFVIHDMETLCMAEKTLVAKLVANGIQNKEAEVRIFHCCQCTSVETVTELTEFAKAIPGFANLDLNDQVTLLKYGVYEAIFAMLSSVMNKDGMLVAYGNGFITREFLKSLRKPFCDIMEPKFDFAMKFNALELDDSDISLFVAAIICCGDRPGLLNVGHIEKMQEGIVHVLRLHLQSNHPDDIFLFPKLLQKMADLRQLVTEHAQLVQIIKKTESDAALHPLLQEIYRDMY

CC(=O)OC(C(=O)c1ccccc1)c1ccccc1 (stereo not given)
inactive: Potency [1] > 92 µM | Potency [2] | Potency [3] | Potency [4] | Potency [5] | outcome [6] | outcome [7] | outcome [8] | Potency [9] | outcome [10] | outcome [11] | Potency [12] | Potency [13] | Potency [14] | Potency [15] | Potency [16] | Potency [17] | max response [18] -5.41% | max response [19] -8.03% | Potency [20]

C=CC(=O)CC
inactive: Potency [1] > 92 µM | Potency [2] | Potency [3] | Potency [4] | Potency [5] | outcome [6] | outcome [7] | outcome [8] | Potency [9] | outcome [10] | outcome [11] | Potency [12] | Potency [13] | Potency [14] | Potency [15] | Potency [16] | Potency [17] | max response [18] 8.86% | max response [19] -0.839% | Potency [20]

Nc1ccc(N=Nc2ccccc2)c(N)c1
inactive: Potency [1] > 92 µM | Potency [3] | Potency [4] | Potency [5] | outcome [6] | outcome [7] | outcome [8] | Potency [9] | outcome [10] | Potency [12] | Potency [13] | Potency [14] | Potency [15] | Potency [16] | Potency [17] | max response [18] -3.41% | max response [19] -16.9% | Potency [20]

Nc1ccc2c(c1)C(=O)c1ccccc1C2=O
inactive: Potency [1] > 92 µM | Potency [3] | Potency [4] | Potency [5] | outcome [6] | outcome [7] | outcome [8] | Potency [9] | outcome [10] | Potency [12] | Potency [13] | Potency [14] | Potency [15] | Potency [16] | Potency [17] | max response [18] -6.61% and 0.0151% | max response [19] -14.7% and -7.62% | Potency [20]
active: Potency [2] 31.6 µM

Cc1cc(=O)oc2cc(O)cc(O)c12
inactive: Potency [1] > 92 µM | Potency [2] | Potency [3] | Potency [4] | Potency [5] | outcome [6] | outcome [7] | outcome [8] | Potency [9] | outcome [10] | outcome [11] | Potency [12] | Potency [13] | Potency [14] | Potency [15] | Potency [16] | Potency [17] | max response [18] 0.255% | max response [19] 0.736% | Potency [20]

c1c[nH]cn1
inactive: Potency [1] > 92 µM | Potency [2] | Potency [3] | Potency [4] | Potency [5] | outcome [6] | outcome [7] | outcome [8] | Potency [9] | outcome [10] | outcome [11] | Potency [12] | Potency [13] | Potency [14] | Potency [15] | Potency [16] | Potency [17] | max response [18] -0.778% | max response [19] -2.06% | Potency [20]

O=c1[nH]ncc2ccccc12
inactive: Potency [1] > 92 µM | Potency [2] | Potency [3] | Potency [4] | Potency [5] | outcome [6] | outcome [7] | outcome [8] | Potency [9] | outcome [10] | outcome [11] | Potency [12] | Potency [13] | Potency [14] | Potency [15] | Potency [16] | Potency [17] | max response [18] -3.48% | max response [19] 2.85% | Potency [20]

Nc1ccc(-c2ccc(N)c(O)c2)cc1O
inactive: Potency [1] > 92 µM | Potency [2] | Potency [3] | Potency [4] | Potency [5] | outcome [6] | outcome [8] | Potency [9] | outcome [10] | outcome [11] | Potency [12] | Potency [13] | Potency [14] | Potency [15] | Potency [16] | Potency [17] | max response [18] -5.39% | max response [19] 1.43% | Potency [20]

O=[N+]([O-])c1ccccc1Nc1ccccc1
inactive: Potency [1] > 92 µM | Potency [2] | Potency [3] | Potency [4] | Potency [5] | outcome [6] | outcome [7] | outcome [8] | Potency [9] | outcome [10] | outcome [11] | Potency [12] | Potency [13] | Potency [14] | Potency [15] | Potency [16] | Potency [17] | max response [18] -0.358% | max response [19] -2.68% | Potency [20]

O=CC(=O)c1ccccc1
inactive: Potency [1] > 92 µM | Potency [2] | Potency [3] | Potency [4] | Potency [5] | outcome [6] | outcome [7] | outcome [8] | Potency [9] | outcome [10] | outcome [11] | Potency [12] | Potency [13] | Potency [15] | Potency [16] | Potency [17] | max response [18] -2.48% | max response [19] -2.84% | Potency [20]

Nc1cc(C(=O)O)c(O)c(S(=O)(=O)O)c1
inactive: Potency [1] > 92 µM | Potency [2] | Potency [3] | Potency [4] | Potency [5] | outcome [6] | outcome [7] | outcome [8] | Potency [9] | outcome [10] | outcome [11] | Potency [12] | Potency [13] | Potency [14] | Potency [15] | Potency [16] | Potency [17] | max response [18] -5.08% | max response [19] 2.52% | Potency [20]

Nc1cnn([C@@H]2O[C@H](CO)[C@@H](O)[C@H]2O)c(=O)n1
inactive: Potency [1] > 92 µM | Potency [2] | Potency [3] | Potency [4] | Potency [5] | outcome [6] | outcome [7] | outcome [8] | Potency [9] | outcome [10] | outcome [11] | Potency [12] | Potency [13] | Potency [14] | Potency [15] | Potency [16] | Potency [17] | max response [18] -1.23% | max response [19] 20.2% | Potency [20]
